PubChem BioAssay (NCI)
This is part of a sample that, as a whole, favours compounds with a hit. Of some 83,000 tested, about 20% had one in any assay.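 Values shown are percent growth following 48 h exposure of cells in 96-well plates to a single concentration of compound; below 10 was considered active.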 A number with no mark means an inactive call. Active and inactive are the calls of the source.

How the values were obtained:
Experiment in all cases: NCI-60 one-dose screen, 48 h (100 = growth as untreated, 0 = no growth, -100 = all killed)
Settings in all cases: 10 µM unless noted
SR leukemia = system: SR leukemia
RPMI-8226 leukemia = system: RPMI-8226 leukemia
OVCAR-8 ovarian = system: OVCAR-8 ovarian
OVCAR-5 ovarian = system: OVCAR-5 ovarian
OVCAR-4 ovarian = system: OVCAR-4 ovarian
SK-OV-3 ovarian = system: SK-OV-3 ovarian
IGROV1 ovarian = system: IGROV1 ovarian
OVCAR-3 ovarian = system: OVCAR-3 ovarian
HS 578T breast = system: HS 578T breast
NCI/ADR-RES ovarian = system: NCI/ADR-RES ovarian

Structure (SMILES)	growth (SR leukemia)	growth (RPMI-8226 leukemia)	growth (OVCAR-8 ovarian)	growth (OVCAR-5 ovarian)	growth (OVCAR-4 ovarian)	growth (SK-OV-3 ovarian) [%]	growth (IGROV1 ovarian)	growth (OVCAR-3 ovarian)	growth (HS 578T breast)	growth (NCI/ADR-RES ovarian)
O=C1CSC(c2ccccc2Cl)N1c1nnc(Cn2nnc3ccccc32)o1 (stereo not given)	76%	69%	82.5%	91.2%	81%	94.6	79.6%	71.4%	103%	62.4%
COP(=O)(OC)C(c1ccc(O)cc1)(c1ccc(O)cc1)c1ccc(O)cc1	93.4%	99.3%	97.2%	124%	99.3%	122	11.3%	81.3%	98.8%	92.3%
O=C1NCCc2c1noc2-c1ccccc1	103%	113%	109%	103%	114%	91.3	99.5%	113%	111%	98.6%
CCN(Cc1cccc(S(=O)(=O)[O-])c1)c1ccc(C(=C2C=CC(=[N+](CC)Cc3cccc(S(=O)(=O)O)c3)C=C2)c2ccccc2S(=O)(=O)O)cc1	95.6%	100%	104%	94.5%	93.4%	102	110%	102%	106%	102%
CC(NNC(=S)N1CCCCCC1)c1ccc2ccccc2n1 (stereo not given)	34.5%	56.1%	18.1%	50.3%	30.2%	50.9	19.3%	47.4%	78.5%	20.8%
CC(NC(N)=S)c1ccccc1 (stereo not given)	100%	116%	106%	97.5%	106%	99.3	110%	111%	98.9%	106%
CC1CN(C2CCCCC2)C(=O)NC1=O (stereo not given)	80.3%	111%	104%	105%	116%	107	110%	111%	110%	119%
CCOC(=O)C(Br)=P(c1ccccc1)(c1ccccc1)c1ccccc1	90.2%	83.1%	90.4%	106%	106%	102	-30.7% (active)	98%	119%	103%
Cc1nn2c(/C=C3/C(=O)Nc4cc(Cl)ccc43)c(-c3ccccc3)nc2s1	15.1%	-19.6% (active)	-25.2% (active)	52.8%	-85.6% (active)	73.6	-23.5% (active)	-71.6% (active)	-0.41% (active)	24.2%
COC(=O)C1=CCC(n2cnc3c(N)ncnc32)O1 (stereo not given)	102%	118%	96.3%	109%	106%	108	109%	106%	110%	95.4%
Cc1ccc(N/N=C(/C(=O)c2ccc(Cl)cc2)c2nc(C)cc(=O)[nH]2)cc1	84.4%	85.1%	101%	122%	116%	116	7.59% (active)	95.8%	99.9%	103%
COc1ccc(OC)c(CCn2cncc2-c2c[nH]c3cc(Br)ccc23)c1	13.6%	16.7%	24.7%	79.5%	21.6%	38.8	47.9%	32.7%	59.8%	19.4%
O=C(Nc1ccccc1OC(=O)c1ccccc1)c1ccccc1	58.8%	91.7%	92.6%	93.1%	63.5%	89.2	90.6%	77.7%	101%	87.8%
COc1ccc(NC(=O)c2ccc(-c3ccccc3)cc2)c(C(N)=O)c1	72.2%	96.3%	108%	112%	115%	98.5	102%	96.6%	104%	98.2%
COc1ccc([N+](=O)[O-])c(S(=O)(=O)c2ccc(Cl)cc2)n1	-16% (active)	34.9%	71.7%	77.1%	68.7%	97.2	97.1%	36.6%	97.9%	81.3%
Cc1[nH]ccc2cc3nc4ccccc4c3cc12	3.33% (active)	15.9%	20.6%	42%	38.4%	34.7	23.6%	41.6%	55.3%	24.9%
COc1ccc(C2CC(c3ccc(Nc4ccnc5cc(Cl)ccc45)cc3)=NN2C(C)=O)cc1 (stereo not given)	-9.45% (active)	33.8%	72.8%	94.2%	59%	101	74.4%	64.2%	62.7%	67.7%
COc1cc(/C=C2\CN(C)CC3=C2Nc2nc(SC)[nH]c(=O)c2C3c2cc(OC)c(OC)c(OC)c2)cc(OC)c1OC (stereo not given)	-2.83% (active)	8.36% (active)	1.09% (active)	101%	75.9%	87.9	30.8%	15.7%	36.3%	-7.05% (active)
CC1C(=O)NC2=Nc3ccccc3C(=O)NN21 (stereo not given)	91.3%	90.3%	99.7%	96.5%	107%	105	79.6%	116%	108%	103%
NC(=O)c1cc(Br)cc(Br)c1NS(=O)(=O)c1ccccc1	101%	97.2%	114%	108%	95.8%	102	94.9%	106%	105%	103%
NC(=O)c1cc(Cl)ccc1NC(=O)c1ccccc1-c1ccccc1	5.82% (active)	19%	32%	54.4%	48.3%	33.1	30%	-30.7% (active)	33.8%	20.7%
COc1cc(/C=C2\CN(S(=O)(=O)c3ccc(C)cc3)C/C(=C\c3cc(CN4CCOCC4)c(O)c(OC)c3)C2=O)cc(CN2CCOCC2)c1O	4.35% (active)	-24.8% (active)	2.94% (active)	-26% (active)	24.8%	42.6	-17% (active)	-17.3% (active)	27.3%	5.42% (active)
CSc1nc(Nc2ccc(S(=O)(=O)Nc3ccon3)cc2)c(C#N)c(-c2ccc(Cl)cc2)n1	-37.8% (active)	71.3%	95.7%	106%	113%	108	96.6%	122%	106%	102%
Clc1ccc2[nH]cc(-c3cncn3CCc3ccccc3)c2c1	41%	22.6%	32.9%	74.7%	14.2%	41.1	69.3%	55.4%	51.3%	51.1%
CCc1nn2c(-c3ccc(Cl)cc3C)c(-c3cc(OC)c(OC)c(OC)c3)nc2s1	48.3%	63.8%	103%	92.9%	54%	94.5	73.1%	72.6%	48.5%	78.3%
